SARS PLP yeast = inhibitors of SARS-CoV papain-like protease in yeast; 330,000 compounds, 0.19% hits; S. cerevisiae expressing SARS-CoV PLpro, growth rescue; Potency, µM (top dose mostly 32.9 µM), actives largely listed as activators; calls by dose curve; note: nearly all actives have a fitted effect of over 55% in size
AMA1-RON2 inh = AMA1-RON2 (P. falciparum) interaction inhibition | AlphaScreen AMA1-biotinylated RON2 peptide binding | Potency, µM (doses to about 58.2 µM), usual class: inhibitors | 360,000 compounds, 0.2% hits; note: nearly all actives have a fitted effect of over 45% in size
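AMA1 (3D7) with his tag at 25 nM final met compounds first, then biotinylated RON2 peptide at 25 nM; detection used donor plus acceptor beads, 10 µg/mL apiece, read by AlphaScreen after 30 min at room temperature.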
Pf growth 48h = inhibits P. falciparum growth in the first generation, 48 h; Potency, µM (doses to about 28.7 µM), hits mostly inhibitors; 310,000 compounds, 5.9% hits; AID 504832; P. falciparum luciferase growth in erythrocytes, 48 h
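Parasite viability was followed by luminescence of a genomically integrated firefly luciferase. Cultures held 0.1% parasitemia at 2% hematocrit (final), incubated under 5% CO2 at 37 C.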
NS1 inh = inhibitors of influenza NS1 protein function | Potency, µM (top dose mostly 46.1 µM) | 270,000 compounds, 0.4% hits | AID 2326; calls by dose curve; note: actives are rising curves; nearly all actives have a fitted effect of over 50% in size
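Read-out: OD600 growth recovery of NS1-expressing budding yeast. Cells grown overnight at 30C in -URA glucose medium, washed, resuspended and diluted 1:100 in 2% galactose assay medium, pH 6.0. Same strain lacking NS1 served as positive control.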
Pf growth 96h = P. falciparum growth inhibition at 96 hour, primary screen for plastid delayed-death inhibitors; P. falciparum luciferase reporter growth, 96 h; 320,000 compounds, 6.9% hits; Potency, µM (highest dose often 28.7 µM), most hits filed as inhibitors; AID 504834
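Compounds incubated with erythrocytes infected by luciferase-expressing P. falciparum (2% hematocrit, 0.05% parasitemia final) for 96 hours, 37 C in 5% CO2. Growth inhibition scored as decreased luciferase luminescence.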
HCV inh = HCV inhibition; 340,000 compounds, 3.4% hits; Potency, µM (titrated, usually from 41.8 µM), hits mostly inhibitors; Huh7.5.1 HCVcc-Cre infection, luciferase reporter, 44 h
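Whole-lifecycle infectious HCVcc-Cre system; cells 1,000/well, compound then virus (~0.5 moi) added 4 h after plating, 44 h culture. Luciferase read 15 sec following 15 min substrate incubation, room temp.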
Hits are given with their value; [ ] = dose if it differs, or a comment. The list is not random: actives were taken first. Their share in the collection is about 12%. Unless noted, calls come from the whole dose curve; as a rule, active = well fitted curve in the direction sought with a large enough effect; inconclusive = small, poorly fitted or top-dose-only effect, or another doubt; inactive = no such curve, though single readings can be large; an effect the other way counts as inactive or inconclusive.

What do the screens show for `CC(C)Cn1c(CN2CCN(C)C(CCO)C2)nc2ccccc21` (stereo unspecified)?
SARS PLP yeast: inactive; AMA1-RON2 inh: inactive; Pf growth 48h: inactive; NS1 inh: inactive; Pf growth 96h: 9.28µM; HCV inh: inactive

How did C/C(=N\Nc1nc(N2CCCCCC2)nc(N2CCCCCC2)n1)c1ccccc1 do in these assays?
SARS PLP yeast: inactive; AMA1-RON2 inh: inactive; Pf growth 48h: inconclusive; Pf growth 96h: inactive; HCV inh: inconclusive

Results for Cc1cc(C)n(C(=O)/C(C#N)=N\Nc2ccccc2[N+](=O)[O-])n1 ?
SARS PLP yeast: inactive; AMA1-RON2 inh: inactive; Pf growth 48h: inactive; Pf growth 96h: inactive; HCV inh: inactive

Results for COc1ccc2nc(N=Nc3ccc(N(C)C)cc3)sc2c1 ?
SARS PLP yeast: inactive; AMA1-RON2 inh: inconclusive; Pf growth 48h: inactive; NS1 inh: inactive; Pf growth 96h: inactive; HCV inh: inactive

What do the screens show for `CCCC[C@H](CN[C@@H](CNC)[C@H](C)CC)NCCC12CCC(CC1)C2`?
SARS PLP yeast: inactive; AMA1-RON2 inh: inactive; Pf growth 48h: inconclusive; NS1 inh: inactive; Pf growth 96h: 2.6µM; HCV inh: inconclusive

Results for Cc1ccc(CNC(=O)Cn2ccc3cc(S(=O)(=O)N4CCCC4)ccc32)o1 ?
SARS PLP yeast: inactive; AMA1-RON2 inh: inactive; Pf growth 48h: inactive; NS1 inh: inactive; Pf growth 96h: inactive; HCV inh: inactive

What do the screens show for `C/C(=N\Nc1nc(N2CCCCC2)nc(N2CCOCC2)n1)c1cccs1`?
SARS PLP yeast: inactive; AMA1-RON2 inh: inactive; Pf growth 48h: inactive; Pf growth 96h: inactive; HCV inh: 10µM

What do the screens show for `COc1cnc(SCCC(F)=C(F)F)[nH]c1=O`?
SARS PLP yeast: inactive; AMA1-RON2 inh: inactive; Pf growth 48h: inactive; Pf growth 96h: inconclusive; HCV inh: inactive

How did Cc1ccc(S(=O)(=O)c2c(COC(=O)c3ccccc3Cl)c(-c3ccccc3)nn2C)cc1 do in these assays?
SARS PLP yeast: inactive; AMA1-RON2 inh: inactive; NS1 inh: inactive; Pf growth 96h: 6.6µM; HCV inh: inconclusive

What do the screens show for `CCN(CC)CCNc1nc2cc(OC)c(OC)cc2c2nc(-c3ccccc3)nn12`?
SARS PLP yeast: inactive; AMA1-RON2 inh: inactive; Pf growth 48h: 1µM; NS1 inh: inactive; Pf growth 96h: inconclusive; HCV inh: inactive

How did CN(C)CCCN1c2ccccc2Sc2ccc(Cl)cc21 do in these assays?
SARS PLP yeast: inactive; AMA1-RON2 inh: inconclusive; Pf growth 48h: 10µM; NS1 inh: inactive; Pf growth 96h: inconclusive; HCV inh: inconclusive

How did C#CCOCCOCCOCCNc1nc(N2CCN(C(=O)CCCCCCCCCCNC(=O)[C@H](CCCCN)n3cc(C[C@@H](C)CC)nn3)CC2)nc(N2CCN(C(=O)CCCCCCCCCCNC(=O)[C@H](CCCCN)n3cc(C[C@@H](C)CC)nn3)CC2)n1 do in these assays?
AMA1-RON2 inh: inconclusive; HCV inh: inactive[8.37 µM]

Results for CCC1CCCCN1CCN1C(=O)C2C(C(=O)Nc3cccc(OC)c3)C3C=CC2(O3)C1C(=O)NC1CCCCC1 (stereo unspecified) ?
SARS PLP yeast: inactive; AMA1-RON2 inh: inactive; Pf growth 48h: 8.28µM; NS1 inh: inactive; Pf growth 96h: inactive; HCV inh: inactive

What do the screens show for `CCOC(=O)Cn1nnnc1C(CC)N(Cc1ccccc1)Cc1cc2cc(C)ccc2[nH]c1=O` (stereo unspecified)?
SARS PLP yeast: inactive; AMA1-RON2 inh: inactive; NS1 inh: inactive; Pf growth 96h: inconclusive; HCV inh: inactive

Results for COCCNC(=O)/C=C/c1c(Cl)cccc1Cl ?
SARS PLP yeast: inactive; AMA1-RON2 inh: inactive; Pf growth 48h: inactive; NS1 inh: inactive; Pf growth 96h: inconclusive; HCV inh: inactive

Results for CCOC(=O)CCCCC(=O)c1[nH]c(=O)[nH]c1CSc1nc(-c2ccccc2)c(C#N)c(=O)[nH]1 ?
SARS PLP yeast: inactive; AMA1-RON2 inh: inconclusive; Pf growth 48h: inactive; NS1 inh: inactive; Pf growth 96h: inactive; HCV inh: inactive

Results for NC(=O)C1CCCN(Cc2ccc3ccccc3c2)C1 (stereo unspecified) ?
SARS PLP yeast: inactive; AMA1-RON2 inh: inactive; Pf growth 48h: inconclusive; NS1 inh: inactive; Pf growth 96h: 2.62µM; HCV inh: inactive

How did CN(CCc1ccccc1)C(=O)c1cccc(NC(=O)Cc2cccc(NC(=O)C3CCCN(S(=O)(=O)c4cccc([N+](=O)[O-])c4)C3)c2)c1 (stereo unspecified) do in these assays?
AMA1-RON2 inh: inactive; HCV inh: 10µM

What do the screens show for `COc1ccc(S(=O)(=O)N2CCC(C(=O)NCCC(=O)NCc3cccnc3)CC2)cc1`?
AMA1-RON2 inh: inactive

Results for Cc1oc2c(c1C(=O)c1ccc(Cl)cc1)C(=O)C(=O)c1ccccc1-2 ?
SARS PLP yeast: inactive; AMA1-RON2 inh: inactive; Pf growth 48h: inconclusive; NS1 inh: inactive; Pf growth 96h: inconclusive; HCV inh: 10µM

What do the screens show for `Cn1c(=O)n(C)c2cc(NC(=O)COc3ccc(Cl)cc3)ccc21`?
SARS PLP yeast: inactive; AMA1-RON2 inh: inactive; Pf growth 48h: inactive; Pf growth 96h: inconclusive; HCV inh: inconclusive

Results for Oc1ccc2[nH]cc(CCCCN3CC=C(c4ccccc4)CC3)c2c1 ?
Pf growth 48h: 4.3µM; Pf growth 96h: 4.3µM

What do the screens show for `COc1ccc(C(=O)N/N=C/c2ccc3cccc(OCc4ccccc4)c3n2)cc1`?
SARS PLP yeast: inactive; AMA1-RON2 inh: inactive; Pf growth 48h: inconclusive; NS1 inh: inactive; Pf growth 96h: inactive; HCV inh: 8.91µM

What do the screens show for `O=C(/C=C/c1ccc(Cl)cc1Cl)Nc1ccc(CN2CCOCC2)cc1`?
SARS PLP yeast: inactive; AMA1-RON2 inh: inactive; Pf growth 48h: inconclusive; NS1 inh: inactive; Pf growth 96h: inconclusive; HCV inh: 3.2µM

How did CCC(=O)N1CCc2cc(S(=O)(=O)N3CCN(c4cc(Cl)ccc4C)CC3)ccc21 do in these assays?
SARS PLP yeast: inactive; AMA1-RON2 inh: inactive; Pf growth 48h: inactive; NS1 inh: inactive; Pf growth 96h: 5.2µM; HCV inh: inactive

What do the screens show for `CN(C)c1ccc(P(=O)(OCc2ccccc2)C(O)c2ccccc2)cc1` (stereo unspecified)?
SARS PLP yeast: inactive; AMA1-RON2 inh: inactive; Pf growth 48h: 10µM; NS1 inh: inactive; Pf growth 96h: 2.3µM; HCV inh: inactive

What do the screens show for `CCN(CC)S(=O)(=O)c1ccc(N2CCN(CCOc3ccc(OC)cc3)CC2)nc1`?
SARS PLP yeast: inactive; AMA1-RON2 inh: inactive; Pf growth 48h: inconclusive; NS1 inh: inactive; Pf growth 96h: inconclusive; HCV inh: inconclusive
